Activity calls are given as the source filed them. Rule for the calls: active = hit-call score of the fitted dose curve at least 0.9, where 1 is the maximum; inactive = score below 0.9.
Molecular target: Estrogen receptor (Homo sapiens) (UniProt P03372)
Experiment: CCTE_Deisenroth_AIME_384WELL_LUC_Shift: CCTE's 384-well Estrogen Receptor Transactivation Assay with AIME metabolic competence data shift (ERTA luciferase; difference in metabolism positive and negative), Deisenroth Lab (AID 2284041);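 note: shift is response with S9 minus without S9 so positive means metabolism raised ER signal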
Method: CCTE_Deisenroth_AIME_384WELL (AIME metabolism assay) is a cell-based, single-readout assay that uses VM7Luc4E2, a human mammary gland/breast cell line, with measurements taken at 24 hour after chemical dosing in a 384-well plate.CCTE_Deisenroth_AIME_384WELL_LUC_Shift is one of two analysis components calculated from the CCTE_Deisenroth_AIME_384WELL assay. […] AIME is optimized to impart phase I hepatic metabolism using phenobarbital/beta-naphthoflavone induced hepatic S9 from male Sprague Dawley rats. Parent chemicals are incubated for 2 hours in the AIME assay prior to transfer to the VM7Luc ERTA assay plate. […] The metabolic curve shift response is defined as the pairwise difference between the positive (AEID 2488) and negative (AEID 2490) normalized response values at each concentration for a given chemical across replicate experiments. The pairwise differences form the basis for a concentration-response curve. Standard curve fit analysis identfiied chemicals where the calculated shift was greater than the shift-derived baseline cutoff. A positive hit designation in this endpoint indicates a significant shift trend in the positive direction for bioactivation.
The AIME procedure consists of a preparative "pre-stamping" step using a barium chloride/poly-L-lysine (PLL) solution followed by "stamping" the lid in alginate-hepatic S9 (metabolism positive) or alginate-water (metabolism negative) to form microspheres. Once stamping is completed, the AIME lids are placed in duplicate microplates (metabolism positive or negative) containing chemical solutions and incubated for two hours to facilitate metabolic reactions. The conditioned medium, containing parent chemical or metabolites, is then transferred to the cell-based VM7Luc Estrogen Receptor Transactivation Assay (ERTA) for 24 hours. A typical experimental design tests a 10-point concentration series (0.002 - 200 uM) for 8 compounds (96-well format)1 or 32 compounds (384-well format)2 in single technical replicate. AIME assay controls include trans-stilbene (bioactivated control) and ethylparaben (bioinactivated control). ERTA assay plate controls include 17-beta estradiol (positive control) and DMSO (solvent control). Experiments typically comprise a minimum of four experimental replicates (n=4).

Sequence of Estrogen receptor (Homo sapiens) (P03372 whole entry, looked up): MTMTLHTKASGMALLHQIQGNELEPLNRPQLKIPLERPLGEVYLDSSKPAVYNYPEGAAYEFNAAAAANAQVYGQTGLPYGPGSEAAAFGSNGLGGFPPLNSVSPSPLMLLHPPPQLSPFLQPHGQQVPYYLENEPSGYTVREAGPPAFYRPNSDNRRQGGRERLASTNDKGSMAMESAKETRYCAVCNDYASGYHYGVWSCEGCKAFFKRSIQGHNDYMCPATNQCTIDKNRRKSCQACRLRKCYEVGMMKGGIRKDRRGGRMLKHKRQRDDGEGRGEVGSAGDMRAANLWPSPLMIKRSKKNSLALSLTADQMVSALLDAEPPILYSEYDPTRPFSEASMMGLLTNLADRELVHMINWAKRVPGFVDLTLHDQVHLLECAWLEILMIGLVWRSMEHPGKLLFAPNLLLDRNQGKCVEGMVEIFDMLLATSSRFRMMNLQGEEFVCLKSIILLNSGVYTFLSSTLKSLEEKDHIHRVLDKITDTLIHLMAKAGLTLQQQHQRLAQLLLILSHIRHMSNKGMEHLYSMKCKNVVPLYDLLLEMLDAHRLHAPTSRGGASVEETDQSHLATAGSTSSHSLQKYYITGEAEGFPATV

SMILES | outcome | AC50
CC(C)c1cccc(C(C)C)c1 | inactive | 
COC(=O)CCC(=O)OC | inactive | 
CC1(C)C(=O)NC(=O)N1CO | inactive | 
O=[Si]=O | inactive | 
CCCCCCCC(=O)OC | inactive | 
CSc1ccc(Oc2ccc(S(N)(=O)=O)cc2CN(C)C)cc1C | inactive | 
O=C(O)c1[nH]n(-c2ccc(S(=O)(=O)O)cc2)c(=O)c1N=Nc1ccc(S(=O)(=O)O)cc1 | inactive | 
NC1CCCCC1 | inactive | 
O=C(O)CN(CC(=O)O)CC(=O)O |  | 233 µM (active)
CN(C)CCCN(C)CCCN(C)C | inactive | 
Nc1nc(=S)c2[nH]cnc2[nH]1 | inactive | 
CCCCCCCCCCCCCCCCO | inactive | 
O=C1CCCCC1 | inactive | 
CCCCCCC(CCCCCCCCCCC(=O)OCC(COC(C)=O)OC(C)=O)OC(C)=O (centres undefined) | inactive | 
O=C(O)CC(O)(CC(=O)O)C(=O)O | inactive | 
CC1=C(C)S(=O)(=O)CCS1(=O)=O | inactive | 
c1ccc2occc2c1 | inactive | 
Cc1ccc(C(C)(C)C)c(O)c1 | inactive | 
CC(C)OC(=O)C(C)(C)Oc1ccc(C(=O)c2ccc(Cl)cc2)cc1 | inactive | 
